Measurements published in PubChem BioAssay.

Key:
[1] = system: Human papillomavirus type 1a protein E7 (residues 44-93); test: small molecules binding HPV E7 44-93 – biochemical, small-molecule microarray, residues 44-93, 635 nm fluorescence, primary screen (AID 1108); settings: fluorescence 635 nm, higher = more signal;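 also: E7 fragment applied at 1 µg/mL in TBST for 1 h at 4 C; score combines spot fluorescence with its signal to noise ratio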
[2] = hepatitis C replication reporter changes, two-sided – Huh7 cells, luciferase reporter, HCV replication inhibitor project, primary screen (AID 1109); settings: Huh7 HCV replicon luciferase reporter, 48 h; higher = more signal;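 also: huh7 hepatoma cells harbouring a luciferase neomycin HCV replicon reporter; luciferase luminescence as measure of HCV replicon replication; test concentration not given here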
[3] = target: Left-right determination factor 2 (Homo sapiens) (UniProt O00292); test: small molecules binding LEFTY2 protein – biochemical, small-molecule microarray, 635 nm fluorescence scan, primary screen (AID 1110); settings: higher = more signal
Sequence of Left-right determination factor 2 (Homo sapiens) (O00292 whole entry, looked up): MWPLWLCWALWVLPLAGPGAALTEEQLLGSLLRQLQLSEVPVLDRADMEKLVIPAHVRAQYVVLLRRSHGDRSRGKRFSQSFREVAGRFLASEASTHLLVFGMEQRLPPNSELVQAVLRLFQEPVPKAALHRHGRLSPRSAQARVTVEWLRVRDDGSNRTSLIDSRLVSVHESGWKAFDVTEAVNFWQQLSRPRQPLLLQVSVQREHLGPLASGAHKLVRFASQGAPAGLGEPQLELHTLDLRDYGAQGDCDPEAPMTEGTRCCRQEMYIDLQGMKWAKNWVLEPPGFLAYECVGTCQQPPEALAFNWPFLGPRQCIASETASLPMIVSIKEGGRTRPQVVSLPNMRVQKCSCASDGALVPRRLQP

[4] = target: Calmodulin-1 (Homo sapiens) (UniProt P0DP23); test: small molecules binding calmodulin-1 with EGTA – biochemical, small-molecule microarray, Cy5-labelled CALM1, profiling panel (AID 1111); settings: Cy5-CALM1 binding fluorescence, higher = more signal;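 also: labelled calmodulin applied in Tris saline Tween buffer holding calcium plus EGTA and DTT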
[5] = target: Calmodulin-1 (Homo sapiens) (UniProt P0DP23); test: small molecules binding Ca-loaded calmodulin-1 – biochemical, small-molecule microarray, Cy5-labelled CALM1, plus calcium, artefact control for SMM control-protein annotation, profiling panel (AID 1112); settings: Cy5-CALM1 binding fluorescence, higher = more signal;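 also: score merges spot fluorescence with signal to noise from triplicate slides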
[6] = probe aWnt5a binding to arrayed compounds – biochemical, biotinylated probe, 635/667 nm fluorescence, primary screen (AID 1113); settings: small-molecule microarray, higher = more signal;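 also: score merges 667 nm fluorescence intensity with signal-to-noise per printed feature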
[7] = probe aShh binding to arrayed compounds – biochemical, biotinylated probe, 635/667 nm fluorescence, primary screen (AID 1114); settings: small-molecule microarray, higher = more signal;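 also: probe is biotin-labelled aShh protein from a stem cell growth factor screen; measures binding of labelled protein to compounds printed on the slide; score merges feature fluorescence at 667 nm with signal-to-noise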
[8] = probe aNog binding to arrayed compounds – biochemical, biotinylated probe, 635/667 nm fluorescence, primary screen (AID 1115); settings: small-molecule microarray, higher = more signal;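 also: probe is biotinylated aNog protein used at 0.15 µg/mL for 1 h at 4 C; z-score combines 667 nm fluorescence of each spot with its signal to noise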
[9] = target: Torsin-1A-interacting protein 1 (Homo sapiens) (UniProt Q5JTV8); test: compound microarray binding of lysate hLAP1 – cell lysate, small-molecule microarray, COS7 lysate, 635/667 nm fluorescence, primary screen (AID 1116); settings: 635 nm fluorescence, higher = more signal
Sequence of Torsin-1A-interacting protein 1 (Homo sapiens) (Q5JTV8 whole entry, looked up): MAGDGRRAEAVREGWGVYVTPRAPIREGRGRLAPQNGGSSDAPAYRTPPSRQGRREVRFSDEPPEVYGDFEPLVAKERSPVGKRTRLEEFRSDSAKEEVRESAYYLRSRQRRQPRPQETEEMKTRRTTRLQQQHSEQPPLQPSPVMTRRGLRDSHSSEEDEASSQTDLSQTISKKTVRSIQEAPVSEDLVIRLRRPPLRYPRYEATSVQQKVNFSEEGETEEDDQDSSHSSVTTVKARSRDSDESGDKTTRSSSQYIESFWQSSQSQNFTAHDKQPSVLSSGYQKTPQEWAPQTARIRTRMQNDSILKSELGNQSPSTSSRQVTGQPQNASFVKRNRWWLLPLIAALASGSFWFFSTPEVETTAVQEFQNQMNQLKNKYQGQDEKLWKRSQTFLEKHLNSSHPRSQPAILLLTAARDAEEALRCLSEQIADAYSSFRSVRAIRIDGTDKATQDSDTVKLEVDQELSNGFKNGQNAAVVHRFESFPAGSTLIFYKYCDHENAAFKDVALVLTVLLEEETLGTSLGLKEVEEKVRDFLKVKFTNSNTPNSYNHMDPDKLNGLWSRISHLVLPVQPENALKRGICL

[10] = target: Alpha-bungarotoxin (Bungarus multicinctus) (UniProt P60615); test: compounds binding labelled alpha-BTX control protein – biochemical, small-molecule microarray, Alexa647 label, 635/667 nm fluorescence, artefact control for SMM control protein annotation, profiling panel (AID 1117); settings: alpha-BTX-A647 binding fluorescence, higher = more signal
Sequence of Alpha-bungarotoxin (Bungarus multicinctus) (P60615 whole entry, looked up): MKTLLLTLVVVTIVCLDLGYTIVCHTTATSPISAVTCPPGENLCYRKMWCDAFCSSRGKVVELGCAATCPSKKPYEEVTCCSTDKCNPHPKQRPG

Structure (SMILES) | composite z-score [1] | z-score [2] | composite z-score [3] | composite z-score [4] | composite z-score [5] | composite z-score [6] | composite z-score [7] | composite z-score [8] | composite z-score [9] | composite z-score [10]
COC(=O)C1=CC(CCCO)=CC(c2ccc(CN3CCCC3)cc2)N(Cc2cccc(OC(F)(F)F)c2)C=C1C(=O)OC (stereo not given) | 1.38 | -1.18 | 0.0706 | 2.08 | 0.695 | -0.172 | -0.0953 | 0.947 | 2.1 | 1.89
CCOC(=O)C1=C[C@@H](C(C)C)N(S(=O)(=O)c2ccc(C)cc2)[C@H]1c1ccc(C(F)(F)F)cc1 | 1.4 | -0.972 | 0.499 | 1.07 | -0.0824 | -0.0607 | 0.296 | 0.868 | 0.76 | 1.06
C=CCN1C(=O)[C@]2(CCS(=O)(=O)c3ccccc3)N=C(c3ccc(OCCCO)cc3)O[C@@H]2c2ccccc21 | 1.29 | -2.68 | 0.59 | 2.17 | -0.493 | -0.0268 | 0.365 | 0.033 | 1.68 | 1.2
C=CCC(OC(C)=O)[C@@H]1[C@@H](N(Cc2cccc3ccccc23)C(=O)Cc2ccc(F)cc2)c2cc(OCCCO)ccc2N1C(=O)c1ccc2ccccc2c1 (stereo not given in full) | 0.408 | -0.204 | 0.171 | -0.0876 | 0.441 | -0.124 | -0.0626 | -0.17 | -0.0393 | 0.0927
CC[C@@H]1O[Si](C(C)C)(C(C)C)c2c1cc(-c1cc(C)c(OC)c(C)c1)nc2-c1ccc(Oc2ccccc2)cc1 | -0.871 | -0.748 | -0.389 | -0.162 | 0.0543 | -0.117 | -0.299 | -0.103 | -0.386 | 0.0748
COCCOC(=O)N1C(=O)[C@@]2(c3cc(C#CCC(C(=O)OC)C(=O)OC)ccc31)[C@H](c1ccc(OCCO)cc1)N1[C@H](c3ccccc3)[C@H](c3ccccc3)OC(=O)[C@H]1[C@@H]2C(=O)N1CCc2cc(OC)c(OC)cc2C1 | 1.42 | -0.919 | 0.52 | 1.01 | 0.182 | -0.072 | 0.123 | 0.353 | 1.05 | 1.68
C=CCNC(=O)[C@@H]1[C@H]2C(=O)O[C@H](c3ccccc3)[C@H](c3ccccc3)N2[C@H](c2ccccc2OCCO)[C@@]12C(=O)N(C(=O)OCCOC)c1ccc(C#CC3(O)CCCCCC3)cc12 | 1.23 | -2.27 | 0.694 | 0.66 | 0.212 | -0.0566 | -0.0035 | -0.0224 | 1.35 | 0.859
Cn1cccc1C(O)C1C=CC2C(=O)N(c3ccccc3)C(=O)C2N1Nc1ccccc1 (stereo not given) | 1.09 | -0.36 | 0.739 | 1.69 | 0.405 | 0.181 | -0.0578 | 0.977 | 1.31 | 1.68
[N-]=[N+]=Nc1ccccc1C[C@@]1(C(N)=O)N=C(c2ccc(OCCCO)cc2)O[C@@H]1c1ccccc1N=[N+]=[N-] | 1.03 | -2.35 | -0.0762 | 1.51 | 0.827 | -0.132 | 0.0948 | -0.722 | 1.01 | 1.09
C=C[C@@H](CO)N(Cc1ccc(OC)cc1)S(=O)(=O)c1ccc(Br)cc1 | 0.19 | -1.25 | 0.211 | -0.0366 | -0.213 | 0.0377 | -0.0709 | -0.201 | 0.572 | -0.0436
O=C1OCCC=C[C@H]2OC34C=CCN(Cn5nnc6ccccc65)C(=O)[C@H]3N(CCCO)C(=O)[C@@H]4C12 (stereo not given in full) | -0.69 | -0.642 | -1.02 | -0.5 | -0.0354 | -0.112 | -0.388 | -0.527 | 0.879 | 0.204
COc1ccc(CCNC(=O)[C@@]2(Cc3ccccc3I)c3ccccc3C(=O)N(C3CCCCC3)[C@H]2c2ccc(CO)cc2)cc1 | 1.3 | -3.2 | -0.425 | 0.902 | 0.609 | -0.0721 | -0.0626 | -0.158 | 0.0805 | 0.678
CCOC(=O)C[C@H]1[C@H](OC(=O)c2ccc(C(=O)c3ccccc3)cc2)[C@@H](NC(=O)c2ccc3ccccc3n2)c2cc(OCCCO)ccc2N1C(=O)Cc1ccc(OC)cc1 | 0.947 | 0.361 | 0.471 | 1.08 | 0.0823 | -0.202 | 0.0115 | -0.259 | -0.0179 | -0.0434
CCCC#C[Si](O[C@H](CC)c1cn([C@H](C)c2ccccc2)nn1)(C(C)C)C(C)C | 0.691 | -0.133 | 0.3 | -0.155 | -0.157 | -0.124 | 0.275 | 0.341 | 1.54 | 0.709
CC(CO)N1C(=O)[C@@H]2[C@H]3C(=O)OCC=C[C@H]3OC23C=CCN(Cn2nnc4ccccc42)C(=O)[C@@H]13 (stereo not given in full) | -0.931 | 0.0368 | -1.4 | -0.196 | 0.0507 | -0.13 | -0.117 | 0.0517 | -0.607 | -0.975
CC(C)N1CC=CC23O[C@@H]4C=CCCOC(=O)C4[C@H]2C(=O)N(CCCO)[C@@H]3C1=O (stereo not given in full) | 0.0707 | -1.15 | -0.539 | -0.544 | -0.694 | -0.145 | -0.0769 | -0.0546 | 0.263 | -0.659
CC(=O)NCCCC[C@@H]1NC(=O)[C@@H]2C[C@H](C(=O)NCCCCCN)[C@H](c3ccc(O)cc3)N2C1=O | 1.32 | -0.663 | 1.31 | 0.331 | 0.711 | 0.258 | -0.0794 | -0.158 | 1.31 | 0.766
CO[C@H]1O[C@H](CO)[C@@H](OC(=O)CCc2ccccc2)[C@@H]2OC(=O)[C@@H](Cc3ccccc3)C/C=C/C[C@H](Cc3ccccc3)C(=O)O[C@@H]12 | 1.3 | -1.97 | 0.0673 | 0.485 | 0.0529 | -0.0802 | 0.772 | 0.156 | -0.161 | 1.29
O=C1C2C=CC(C(O)c3cccc(O)c3)N(Nc3ccc([N+](=O)[O-])cc3)C2C(=O)N1c1ccccc1 (stereo not given) | 0.939 | -0.278 | 0.183 | 0.0968 | 0.219 | -0.0462 | 0.0022 | -0.163 | 0.26 | 1.13
CCCC[C@@H]1C[C@H]1[C@@H](NC(=O)c1cccs1)c1ccccc1C(F)(F)F | 1.39 | 0.758 | -0.363 | 1.72 | 0.763 | -0.001 | 0.663 | 1.52 | 0.582 | 0.881
CC(=O)N1CC2(CC2)CC1c1ccccc1 (stereo not given) | 0.753 | 0.677 | 0.171 | 0.107 | 0.0916 | 1.19 | -0.227 | 2.15 | 0.791 | -0.217
CC(C)N1C(=O)c2ccccc2[C@@H](C(=O)NCCN2CCOCC2)[C@@H]1c1ccc(CO)cc1 | 0.0391 | -0.476 | -2.07 | -0.346 | 0.603 | -0.256 | -0.221 | -0.321 | -0.171 | -1.25
O=C(NCCN1CCOCC1)[C@@H]1c2ccccc2C(=O)N(C2Cc3ccccc3C2)[C@H]1c1ccc(CO)cc1 | 1.4 | -1.42 | -1.57 | -0.472 | -0.301 | -0.23 | -0.13 | -0.447 | 0.554 | 0.776
C=CCC(OC(C)=O)[C@@H]1[C@@H](N(Cc2ccc(-c3cccc(C(F)(F)F)c3)o2)C(=O)Cc2ccc(OC)cc2)c2cc(OCCCO)ccc2N1C(=O)c1ccc(-c2ccccc2)cc1 (stereo not given in full) | -0.433 | 0.278 | -0.164 | -0.364 | -0.341 | 0.0079 | -0.0793 | -0.577 | -0.205 | 1.13
CCOC(=O)C[C@H]1[C@H](OC(=O)c2ccc(-c3ccccc3)cc2)[C@@H](NC(=O)CC(C)C)c2cc(OCCCO)ccc2N1C(=O)c1ccc2ccccc2n1 | 0.903 | -1.3 | 0.218 | 0.326 | -0.631 | -0.0678 | 0.0723 | 0.39 | -0.289 | 0.0623
